This is part of a sample that, as a whole, favours compounds with a hit. Of some 83,000 tested, about 20% had one in any assay.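 The test compound was applied at a single concentration to cells in 96-well plates for 48 hours, and percent growth was recorded.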 Unmarked numbers belong to inactive results. Active and inactive are the calls of the source. The calls were made as follows: active = growth percent below 10; inactive = the rest.
Assays:
Experiment in all cases: NCI-60 one-dose screen, 48 h (100 = growth as untreated, 0 = no growth, -100 = all killed)
Settings in all cases: 10 µM unless noted
SR leukemia = system: SR leukemia
RPMI-8226 leukemia = system: RPMI-8226 leukemia
OVCAR-8 ovarian = system: OVCAR-8 ovarian
OVCAR-5 ovarian = system: OVCAR-5 ovarian
OVCAR-4 ovarian = system: OVCAR-4 ovarian
SK-OV-3 ovarian = system: SK-OV-3 ovarian
IGROV1 ovarian = system: IGROV1 ovarian
OVCAR-3 ovarian = system: OVCAR-3 ovarian
HS 578T breast = system: HS 578T breast
NCI/ADR-RES ovarian = system: NCI/ADR-RES ovarian
T-47D breast = system: T-47D breast
BT-549 breast = system: BT-549 breast
MDA-MB-435 melanoma = system: MDA-MB-435 melanoma
SW-620 colon = system: SW-620 colon
HCT-116 colon = system: HCT-116 colon
HCC-2998 colon = system: HCC-2998 colon
KM12 colon = system: KM12 colon
MCF7 breast = system: MCF7 breast

SMILES	growth (SR leukemia)	growth (RPMI-8226 leukemia)	growth (OVCAR-8 ovarian)	growth (OVCAR-5 ovarian)	growth (OVCAR-4 ovarian)	growth (SK-OV-3 ovarian)	growth (IGROV1 ovarian)	growth (OVCAR-3 ovarian)	growth (HS 578T breast)	growth (NCI/ADR-RES ovarian)	growth (T-47D breast)	growth (BT-549 breast)	growth (MDA-MB-435 melanoma)	growth (SW-620 colon)	growth (HCT-116 colon)	growth (HCC-2998 colon)	growth (KM12 colon)	growth (MCF7 breast)
COc1cccc(-c2nn(-c3ccccc3)cc2-c2ccnc(NCCCNC(=O)c3ccccc3)c2)c1	-19.8% (active)	27.9%	38%	92.7%	43.1%	41.7%	67.1%	51.2%	51.3%	27.1%	4.22% (active)	14%	5.43% (active)	39.7%	36%	52.3%	33.6%	–
C[n+]1cc2cc(C(N)=O)[nH]c3c(=N)c(Cl)c(N)c1c23	37.6%	73%	43.1%	62%	73%	60%	65.1%	63.1%	108%	60%	48.3%	78.9%	85.7%	30.8%	6.54% (active)	65.5%	74.5%	35.8%
CCCCCCCCCCCCCCCCCCOc1ccccc1CC(=O)OCCC[N+](C)(C)C	56.6%	38.1%	43.8%	46.9%	35%	94.2%	-15.2% (active)	64.3%	67.2%	100%	72.3%	102%	58.3%	40%	–	37.2%	76.1%	–
COC(=O)CCC1=C(C)C2=NC1=CC1=NC(=CC3=NC(=Cc4[nH]c(/c(=C(/C)O)c4C)=C2)C(C(C)=O)=C3C)C(C)=C1CCC(=O)OC	111%	85.7%	100%	111%	107%	95.1%	108%	107%	89.1%	103%	82.9%	100%	108%	103%	–	104%	104%	98.2%
CC(CCc1ccc(Cl)c(Cl)c1)NCc1ccc(C(C)(C)C)cc1 (stereo not given)	-10.5% (active)	74.5%	85.8%	91.3%	88.1%	93.6%	90.3%	98.2%	85.2%	86.3%	67.7%	68.9%	–	80.2%	79.1%	-18.4% (active)	89.2%	80.8%
CNS(=O)(=O)c1n[nH]nc1-c1cc(C(C)(C)C)c(O)c(C(C)(C)C)c1	98.6%	96.2%	100%	111%	100%	92.9%	103%	112%	102%	105%	78.9%	101%	106%	109%	94.6%	105%	105%	93.8%
Fc1c[c-]c(-c2ccccn2)c(F)c1.[CH3-].[Pt+2].c1ccc(P(C[PH+](c2ccccc2)c2ccccc2)c2ccccc2)cc1	1.65% (active)	-13.2% (active)	7.36% (active)	-34.5% (active)	-19.3% (active)	9.11% (active)	-22.2% (active)	-74.9% (active)	-5.48% (active)	49.8%	-5.03% (active)	-28.1% (active)	-51.8% (active)	-63.5% (active)	–	-27.5% (active)	-40.6% (active)	6.04% (active)

— PubChem BioAssay (NCI)
